Several values for one entry are separate records, joined by “and”; a condition that tells them apart may be missing. Equal values may be shown once. Results filed as inconclusive are left out. A call without a number means that no potency is given here. Activity calls are given as the source filed them. Calls come from the whole dose curve; as a rule, active = well fitted cell-killing curve with a large enough effect in the repeat runs; inconclusive = weak or mixed curves; inactive = no such curve, though single readings can be large or run the other way.
experiment: qHTS assay to identify small molecule agonists of the peroxisome proliferator-activated receptor delta (PPARd) signaling pathway - cell viability counter screen (AID 743211); details: PPARd-bla HEK293H viability, CellTiter-Glo luminescence, 17 h; series mostly up to 62.6 µM; activity change, negative = cytotoxicity: at the top concentration; note: nearly all actives have a fitted effect of over 55% in size
Description: U.S. Tox21 Program National Center for Advancing Translational Sciences [NCATS] NIH Chemical Genomics Center [NCGC] U.S. Environmental Protection Agency [EPA] National Institutes of Environmental Health Sciences [NIEHS] National Toxicology Program [NTP] U.S. Food and Drug Administration [FDA] Tox21 Assay Overview: The peroxisome proliferator-activated receptors (PPARs) are lipid-activated transcription factors of the nuclear receptor superfamily with three distinct subtypes namely PPAR alpha, PPAR delta (PPARd) and PPAR gamma. All these subtypes heterodimerizes with Retinoid X receptor (RXR) and have different physiological functions. […] To identify the compounds that activate PPAR-delta signaling, GeneBLAzer PPAR delta UAS-bla HEK293H cell line (Invitrogen, Carlsbad, CA, USA) containing a beta-lactamase reporter gene under the control of an Upstream Activator Sequence (UAS) was used to screen the Tox21 compound library. The cytotoxicity of the Tox21 compound library against the PPARd-bla cell line was tested in parallel by measuring the cell viability using CellTiter-Glo assay (Promega, Madison, WI) in the same wells.
Tox21 Assay Protocol Summary: PPARd-bla cells were dispensed at 3000 cells/6uL/well in 1536-well black wall/clear bottom plates using a Multidrop Combi (Thermo Fisher Scientific, Waltham, MA) dispenser. After the assay plates were incubated at 37 C and 5% CO2 for 5 h, 23 nL of compounds dissolved in DMSO, positive controls or DMSO only was transferred to the assay plate by a Pintool station (Kalypsys, San Diego, CA). The assay plates were incubated at 37C for 17 h. After 1 uL of LiveBLAzerTM B/G FRET substrate was added using a Bioraptr Flying Reagent Dispenser (FRD) workstation (Beckman Coulter, Indianapolis, IN, USA), the plates were incubated at room temperature for 2 h, and fluorescence intensity was measured by an Envision plate reader (PerkinElmer, Shelton, CT). For cell viability readout that measures cytotoxicity, 3 ul/well of CellTiter-Glo reagent was added into the assay plates using a Bioraptr FRD. After 30 min incubation at room temperature, the luminescence intensity in the plates was measured using a ViewLux plate reader (PerkinElmer).
Potency is the fitted concentration of half-maximal effect.

Row | Structure (SMILES) | Potency | activity change, negative = cytotoxicity
1 | CCCCCCCCCC(=O)O | inactive | –
2 | C=C1C2CCC(C2)C1(C)C (stereo not given) | inactive | –
3 | Oc1ccc2ccccc2c1N=Nc1ccccc1 | inactive | –
4 | NC(=O)/N=N/C(N)=O | inactive | –
5 | O=C(O)c1ccc([N+](=O)[O-])cc1 | inactive | –
6 | CC1(C)CC(N=C=O)CC(C)(CN=C=O)C1 (stereo not given) | – | 1.54% [at 81.1 µM] (inactive)
7 | NCCNCCNCCNCCN | inactive | –
8 | CC(C)NCC(O)COc1cccc2ccccc12 (stereo not given) | – | -7.73% [at 81.1 µM] (inactive)
9 | CNC[C@H](O)[C@@H](O)[C@H](O)[C@H](O)CO | – | -1.52% (inactive)
10 | Clc1cc(Cl)c(Cl)cc1Cl | inactive | –
11 | O=Nc1ccc(O)cc1 | inactive | –
12 | Cc1cc(O)cc(C)c1Cl | inactive | –
13 | COC(=O)c1ccc(C(=O)OC)cc1 | inactive | –
14 | OC[C@@H](O)[C@@H](O)[C@H](O)[C@@H](O)CO | inactive | –
15 | Oc1c(Cl)cc(Cl)c(Cl)c1Cl | – | -6.91% (inactive)
16 | CC(C)(C)C1CCC(O)CC1 (stereo not given) | inactive | –
17 | C=C1CC[C@H](O)CC1=C/C=C1\CCC[C@]2(C)[C@@H]([C@H](C)/C=C/[C@H](C)C(C)C)CC[C@@H]12 | 54.5 µM (active) and 6.16 µM (active) | –
18 | CC(C)n1c(/C=C/[C@@H](O)C[C@@H](O)CC(=O)O)c(-c2ccc(F)cc2)c2ccccc21 | – | -8.07% (inactive)
19 | CC1=C(CC(=O)O)c2cc(F)ccc2/C1=C\c1ccc(S(C)=O)cc1 (stereo not given) | inactive | –
20 | O=C1N=C(O)CN1/N=C/c1ccc(-c2ccc([N+](=O)[O-])cc2)o1 | inactive | –

Row | Structure (SMILES) | Potency | activity change, negative = cytotoxicity
21 | NCCc1ccc(O)c(O)c1 | inactive | –
22 | CCCCC(CC)COC(=O)/C=C\C(=O)OCC(CC)CCCC (stereo not given) | inactive | –
23 | CC(C)(CO)COC(=O)C(C)(C)CO | inactive | –
24 | OC[C@@H](O)[C@H](O)[C@H](O)[C@@H](O)CO | inactive | –
25 | CCCCCCCCC | inactive | –
26 | O=S(=O)(O)CCS | inactive | –
27 | C=C(C#N)C(=O)OCC | inactive | –
28 | CC1(C)O[C@@H]2C[C@H]3[C@@H]4C[C@H](F)C5=CC(=O)CC[C@]5(C)[C@H]4[C@@H](O)C[C@]3(C)[C@]2(C(=O)CO)O1 | inactive | –
29 | OC1CCCC1 | inactive | –
30 | O=C(c1cc(O)c(O)c(O)c1)c1ccc(O)c(O)c1O | inactive | –
31 | Cn1c([N+](=O)[O-])cnc1COC(N)=O | inactive | –
32 | CC1COc2ccccc2N1C(=O)C(Cl)Cl (stereo not given) | inactive | –
33 | CCc1ccc(O)cc1 | inactive | –
34 | O=C(c1ccc(O)cc1)c1ccc(O)cc1O | inactive | –
35 | C=C(C)C(=O)OCC(CC)(COC(=O)C(=C)C)COC(=O)C(=C)C | inactive | –
36 | C=C(C)C(=O)OCCCCCCCCCCCC | inactive | –
37 | CC(C)(N=C=O)c1cccc(C(C)(C)N=C=O)c1 | inactive | –
38 | Cc1ccc(N)c(S(=O)(=O)O)c1 | inactive | –
39 | ClC1=C(Cl)C(Cl)(Cl)C(Cl)=C1Cl | inactive | –
40 | Oc1ccc(OCc2ccccc2)cc1 | inactive | –

Reference: PubChem BioAssay (Tox21)
